# TRHR agonist: qHTS for Small Molecule Agonists and Allosteric Enhancers of Human TRH Receptor: Primary Screen for Agonists | Thyrotropin-releasing hormone receptor (Homo sapiens), P34981 | TRHR cells, calcium flux fluo-8, FDSS agonist mode | activation, % at 2 µM | 0.18% of 360,000 active; also: 0% is about no effect
# Target sequence (P34981 whole entry, looked up): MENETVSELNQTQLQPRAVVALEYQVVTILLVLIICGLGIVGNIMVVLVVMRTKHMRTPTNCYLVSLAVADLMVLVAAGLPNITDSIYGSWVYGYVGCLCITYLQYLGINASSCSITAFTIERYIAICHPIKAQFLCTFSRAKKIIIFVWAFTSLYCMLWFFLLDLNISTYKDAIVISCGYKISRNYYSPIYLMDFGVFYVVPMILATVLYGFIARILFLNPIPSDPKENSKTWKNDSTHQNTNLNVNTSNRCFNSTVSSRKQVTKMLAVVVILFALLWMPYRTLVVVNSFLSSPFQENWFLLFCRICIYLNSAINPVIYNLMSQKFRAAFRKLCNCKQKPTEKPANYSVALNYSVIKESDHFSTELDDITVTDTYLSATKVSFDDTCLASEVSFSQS
#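 Agonist-mode FDSS calcium read (Ex 480/Em 530, 1 s cycles) in 1536-well TRHR cells with fluo-8 dye, after 10-cycle baseline and 23 nL compound addition; TRH at EC20 (10 nM final) added afterwards for the enhancer phase.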
# D1 agonist: Allosteric Agonists of the Human D1 Dopamine Receptor: qHTS | D(1A) dopamine receptor (Homo sapiens), P21728 | HEK293 T-REx D1 cells, calcium flux, agonist mode | activation, % at 2 µM | 1% of 360,000 active | AID 504660, 2011; also: 0% is about no effect
#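 Tetracycline-induced HEK293 TREx D1 cells, force-coupled to calcium signalling, were dye-loaded with a no-wash calcium kit. Compound was pin-added after a 10 s baseline. Fluorescence was read kinetically at 1 cycle/s for 180 s, with calcium rises flagged as agonism.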
# TRHR PAM: qHTS for Small Molecule Agonists and Allosteric Enhancers of Human TRH Receptor: Primary Screen for Enhancers; TRHR cells, fluo-8 calcium fluorescence, EC20 TRH enhancement; 0.66% of 360,000 active; Thyrotropin-releasing hormone receptor (Homo sapiens), P34981; enhancement, % at 2 µM; in the data active = enhancement above about 30%; also: 0% is about no effect
#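 Enhancer read-out: after compound pinning and an initial kinetic agonist-mode read, an EC20 of TRH (10 nM final) was injected and fluo-8 calcium signal (Ex 480/Em 530) followed at 1 s/cycle for 100 cycles in TRHR-expressing cells.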
# D1 antagonist: Antagonist of Human D 1 Dopamine Receptor: qHTS; activity change, negative = inhibition, % at 10 µM; 3.2% of 360,000 active; AID 504652, 2011; HEK293 TREx D1 cells, calcium flux, dopamine EC80; active compounds read low; in the data active = activity change below about -30%; also: % is scaled to controls: 0 for no effect and ±100 for the full control effect
#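 After overnight tetracycline induction at 30 C, force-coupled D1 HEK293 cells took up a no-wash calcium dye at room temperature. Compounds were added and monitored 180 s, and the response to EC80 dopamine was then recorded.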
# D1 PAM: Potentiators of Human D1 Dopamine Receptor: qHTS | D(1A) dopamine receptor (Homo sapiens), P21728 | potentiation, % at 10 µM | HEK293 TREx D1 cells, calcium flux, dopamine EC20 potentiation | 0.036% of 360,000 active; in the data active = potentiation above about 30%; also: 0% is about no effect
# An asterisk follows results filed as active; x = no result shown; ! = not active in a repeat. The list is not random: actives were taken first. Their share in the collection is about 4.6%. Rule as the data show it, unless noted: active = activation above about 30%; inactive = the rest.
SMILES,TRHR agonist,D1 agonist,TRHR PAM,D1 antagonist,D1 PAM
CC(C)CC(=O)Nc1nnc(S(=O)(=O)N2CCc3ccccc32)s1,0,0,7,-46*!,-3
CCCc1nnc2n1N=C(c1ccc(OC)c(OC)c1)CS2,-1,-1,34*,8,6
CCC1=Nc2cc(C(=O)NCCN3CCOCC3)ccc2Sc2ccc(Br)cc21,1,11,-1,-36*,-14
CCOC(=O)C1CCN(C(=O)c2ccc(N3CCCC3=O)cc2)CC1,3,3,34*,5,-3
CCC1CCCCN1C(=O)CCS(=O)(=O)c1cc2c(cc1C)NC(=O)CO2 (stereo unspecified),0,-1,-4,5,-4
COCc1ccc(C(=O)N2CCCC(C(=O)c3ccc(SC)cc3)C2)s1 (stereo unspecified),0,7,0,-36*,1
O=C(CC1C(=O)NCCN1Cc1c(F)cccc1Cl)NCCCN1CCCC1=O (stereo unspecified),0,1,4,-39*,2
CNC(=O)C1CC(=O)N(CCc2ccc(OC)cc2)C(=Nc2ccc(OC)cc2)S1 (stereo unspecified),0,0,0,-3,-13
CCCCC(=O)Nc1cc(-c2nc3cccnc3s2)ccc1C,0,1,-9,-1,0
Cc1ccc(NC(=O)c2ccc3c(c2)C(=O)N(c2ccccc2C)C3=O)nc1,0,16,0,-36*,x
O=C(Nc1ccc2c(c1)OCCO2)C1CCCN(S(=O)(=O)c2cccc3nsnc23)C1 (stereo unspecified),0,0,19,-36*,38*
CCCCNC(=S)N(Cc1ccco1)Cc1cc2cc3c(cc2[nH]c1=O)OCCO3,1,-1,2,-46*,-5
O=C(CCc1ccccc1)Nc1ccc(F)c([N+](=O)[O-])c1,-1,10,-4,-18,-3
O=C(NCc1cccs1)c1ccc(CSc2nc3cccnc3n2Cc2ccc(F)cc2)cc1,1,3,1,13,-2
Cc1cc(C)cc(Nc2c3c(nc4ncnn24)CCC3)c1,-1,0,-3,3,-2
COCCn1c(CN2CCN(C(=O)c3ccco3)CC2)nc2c1c(=O)n(C)c(=O)n2C,0,0,-4,8,1
Oc1ccc(C2=CSC3=NCCN23)cc1O,-1,4,6,-14,-4
CC(=O)Nc1ccc(S(=O)(=O)N2CCN(c3cc(C)ccc3C)CC2)cc1,0,2,3,7,0
O=C(Nc1cccc(C(=O)O)c1)/C(=C\c1ccc2c(c1)OCO2)NC(=O)c1ccco1,1,0,33*,-7,-3
COc1ccc(C(C(=O)NC2CCCCC2)N(Cc2cccnc2)C(=O)c2snc(C(N)=O)c2N)cc1 (stereo unspecified),0,1,-6,-34*,-7
Cc1ccccc1C(=O)NNC(=O)/C=C\C(=O)O,-1,2,-10,-2,-1
COCc1cc(C)nc2sc3c(c12)NC(c1ccc(NC(C)=O)cc1)N(c1ccc(C)cc1)C3=O (stereo unspecified),1,-1,4,14,4
COc1cc(-c2[nH]ncc2CN2CCSCC2)cc(OC)c1OC,0,1,-4,22,0
OCCN1CCN(CCCN2c3ccccc3Sc3ccc(Cl)cc32)CC1,2,12,1,-83*,-6
CCOC(=O)c1c(C)[nH]c(CCC(=O)NCCCN2CCN(c3ccc(F)cc3)CC2)c1C,0,0,-4,-37*,-6
SMILES,TRHR agonist,D1 agonist,TRHR PAM,D1 antagonist,D1 PAM
Cc1ccc([N+](=O)[O-])cc1N/C=C1\CCCCC1=O,0,37*,13,13,-4
CC(=O)NN=C1CCC(c2ccccc2)CC1 (stereo unspecified),0,1,-2,-3,-9
CC(C)CN1CCC(=O)N(CCSc2ccc(Br)cc2)CC1,0,7,-6,2,-3
C/C(CCC(C)C)=N\NC(=O)COc1ccccc1-c1ccccc1,0,3,1,4,-5
N/C(=N\N=C\c1ccc([N+](=O)[O-])cc1)c1nonc1N,0,3,-2,-43*,-20
Cc1cc(NS(=O)(=O)c2ccc(NC(=O)/C=C/c3ccc(Br)cc3)cc2)no1,0,5,4,-6,0
COc1ccc(C(CNC(=O)c2cccc(NS(=O)(=O)c3ccccc3)c2)N(C)C)cc1 (stereo unspecified),0,3,-2,-8,-7
CC(C)CCNC(=O)C1CC(c2cccc(F)c2)=NO1 (stereo unspecified),-1,5,1,15,4
O=C(O)/C=C/c1ccc2noc(-c3ccccc3)c2c1,1,0,32*,5,-2
O=C(CCc1ccccc1)N/N=C\c1cc2c(cc1Br)OCO2,-1,5,18,-31*,-8
CCOc1ccc(S(=O)(=O)N2CCC(C(=O)NCC3CCCO3)CC2)cc1Cl (stereo unspecified),-1,2,-22,-6,2
CC1CCCN(C(=O)N2c3ccccc3Sc3ccccc32)C1 (stereo unspecified),0,1,-7,-3,-4
O=C(NCC1CCN(Cc2cccc(Cl)c2)CC1)Nc1ccc(F)c(Cl)c1,2,21,-1,-6,-4
Cc1cccc(-n2c(C)cc(/C=C3\NC(=O)NC3=O)c2C)c1,0,0,8,-40*,-8
CCNC(=S)NNC(=O)c1cc(-c2ccc(OCC)cc2)nc2ccccc12,-1,8,-4,-33*,-6
Cc1ccc2nc(-c3ccccn3)c(Nc3ccc(F)cc3)n2c1,-2,-1,-1,-11,2
COc1ccc(NC(=O)COC(=O)CNS(=O)(=O)c2ccc(C)cc2)c(OC)c1,-1,1,-5,-13,-3
CCOc1ccc(NC(=O)c2cc(S(=O)(=O)N3CCc4ccccc43)ccc2F)cc1,0,-1,-1,10,-2
Cc1[nH]nc(SCC(=O)NCc2ccc(F)cc2)c1[N+](=O)[O-],-1,-1,-8,-40*,-6
O=[N+]([O-])c1ccc(/C=C/C2=NN(c3ccccc3)C(c3ccco3)C2)cc1 (stereo unspecified),0,213*,-3,-68*,-1
O=[N+]([O-])c1ccc(NC(=S)N2CCN(c3ccccc3)CC2)cc1,1,9,-3,-40*,-10
